Measurements from PubChem BioAssay (NCI).
The panel holds about 79,000 compounds, 15% with a hit somewhere; the sample as a whole holds those more often. Unmarked numbers belong to inactive results. Calls of active or inactive are those of the source. Rule as the data show it: active = growth inhibition above about 70%; inactive = the rest.

Test: NCI Yeast Anticancer Drug Screen. Data for the rad18 strain (AID 177)
Details: S. cerevisiae rad18 mutant growth inhibition, stronger effect = higher value
Protocol: Growth inhibition of yeast strains with defined genetic alterations is measured as a screen for potential anti-cancer activity. Selected strains with alterations in DNA damage repair or cell cycle control were exposed to compounds and growth inhibition was measured relative to vehicle treated controls. The strain used in this assay is rad18

CC(=O)Nc1ccc(SC(C)=O)cc1
growth inhibition (at 1.2 µM): -28%
growth inhibition (at 3.7 µM): -10%
growth inhibition (at 11.0 µM): -4%
growth inhibition (at 33.0 µM): 52%
growth inhibition (at 100.0 µM): 84% (active)

Cc1c(C(Cc2ccccc2N(C)C(=O)/C=C\C(=O)O)c2c[nH]c3ccccc23)c2ccccc2n1C (stereo not given)
growth inhibition (at 1.2 µM): -14%
growth inhibition (at 3.7 µM): -14%
growth inhibition (at 11.0 µM): -8%
growth inhibition (at 33.0 µM): 0%
growth inhibition (at 100.0 µM): 42%

CCCCCCc1cc(C(=O)OC/C(C)=N/NC(N)=O)c2ccccc2n1
growth inhibition (at 1.2 µM): -1%
growth inhibition (at 3.7 µM): -2%
growth inhibition (at 11.0 µM): -4%
growth inhibition (at 33.0 µM): -7%
growth inhibition (at 100.0 µM): -7%

CSc1nc(=S)[nH]c2c1c(C)nn2-c1ccccc1
growth inhibition (at 1.2 µM): 10%
growth inhibition (at 3.7 µM): -10%
growth inhibition (at 11.0 µM): 4%
growth inhibition (at 33.0 µM): -5%
growth inhibition (at 100.0 µM): 36%

O=C(O)C1OC1(c1cccc(Cl)c1)c1ccccc1Cl (stereo not given)
growth inhibition (at 1.2 µM): -6%
growth inhibition (at 3.7 µM): -16%
growth inhibition (at 11.0 µM): 3%
growth inhibition (at 33.0 µM): 57%
growth inhibition (at 100.0 µM): 90% (active)

C[S+](C)C1(c2ccccc2)C(=O)c2ccccc2C1=O
growth inhibition (at 1.2 µM): 5%
growth inhibition (at 3.7 µM): 9%
growth inhibition (at 11.0 µM): 16%
growth inhibition (at 33.0 µM): 36%
growth inhibition (at 100.0 µM): 54%

O=C1OC(CCl)CN1/N=C/c1ccc([N+](=O)[O-])o1 (stereo not given)
growth inhibition (at 1.2 µM): 45%
growth inhibition (at 3.7 µM): 72% (active)
growth inhibition (at 11.0 µM): 91% (active)
growth inhibition (at 33.0 µM): 95% (active)
growth inhibition (at 100.0 µM): 96% (active)

CCCCCCCC1(N=[N+]=[N-])C(=O)c2ccccc2N(C)C1=O (stereo not given)
growth inhibition (at 1.2 µM): 18%
growth inhibition (at 3.7 µM): 12%
growth inhibition (at 11.0 µM): 20%
growth inhibition (at 33.0 µM): 67%
growth inhibition (at 100.0 µM): 83% (active)
